BAZ2B block: blocks human BAZ2B; 4.4% of 360,000 active; AlphaScreen BAZ2B-H3K14Ac peptide displacement; Q9UIF8; Potency, µM (highest dose often 114 µM), without a hit: top-dose activity change, negative = inhibition, actives largely listed as inhibitors; note: potency is the fitted concentration of half-maximal effect; % is set by controls: 0 for no effect and ±100 for the full control effect; nearly all actives have a fitted effect of over 60% in size
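BAZ2B (50 nM) with biotin-H3(5-23)K14Ac peptide (50 nM) in PBS pH 7.4, 0.01% Tween-20, preformed 30 min, then compound 30 min at room temperature; top concentration 110uM. AlphaScreen streptavidin donor/nickel chelate acceptor beads (10 ug/mL final), 20 min dark, signal read.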
JMJD2A Tudor: inhibitors of human JMJD2A Tudor domain; 4.4% of 390,000 active; O75164; AlphaScreen JMJD2A-Tudor / H3K4me3 peptide binding; Potency, µM (highest dose often 114 µM), inactives show top-dose activity change, negative = inhibition, most hits filed as inhibitors; note: potency is the fitted concentration of half-maximal effect; % is set by controls: 0 for no effect and ±100 for the full control effect; nearly all actives have a fitted effect of over 50% in size
PI5P4K alpha inh: blocks human PI5P4K alpha kinase activity. 1.2% of 330,000 active. PI5P4Kalpha enzyme, ADP-Glo luminescence, 60 min; active compounds read low. AID 652105. P48426. max response, %; active = max response of -50% or lower; inconclusive = between -30% and -50%; inactive = -30% or higher; note: value at the top dose of about 77 µM; % is set by controls: 0 for no effect and ±100 for the full control effect
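Single end-point luminescence (ADP-Glo) quantified ADP from PI5P4Kalpha turnover; ATP 5 microM final, 1 h at RT, 0.1% CHAPS and 0.28 mM EGTA in HEPES pH 7.4.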
HP1b binding inh: HP1-beta chromodomain-methylated histone interaction inhibition; AlphaScreen HP1-beta / biotin-H3K9me3 peptide binding; Potency, µM (series often up to 114 µM), for the others: top-dose activity change, negative = inhibition, most hits filed as inhibitors; 0.56% of 390,000 active; note: potency is the fitted concentration of half-maximal effect; nearly all actives have a fitted effect of over 70% in size
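AlphaScreen: HP1-beta (50 nM) preformed 30 min with biotin-H3(1-18)K9me3 peptide (50 nM) in PBS pH 7.4, 0.01% Tween-20. Compound added for 30 min at RT, then streptavidin donor/nickel chelate acceptor beads (10 ug/mL) for 30 min.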
L3MBTL1 block: blocks human L3MBTL1; Q9Y468; AlphaScreen L3MBTL1–H3K9me1 peptide binding; Potency, µM (highest dose often 57.1 µM), for inactives: at the highest dose activity, negative = inhibition, hits mostly inhibitors; 0.66% of 230,000 active; note: potency is the fitted concentration of half-maximal effect; % is set by controls: 0 for no effect and ±100 for the full control effect; nearly all actives have a fitted effect of over 60% in size
Target sequence (Q9Y468 whole entry, looked up): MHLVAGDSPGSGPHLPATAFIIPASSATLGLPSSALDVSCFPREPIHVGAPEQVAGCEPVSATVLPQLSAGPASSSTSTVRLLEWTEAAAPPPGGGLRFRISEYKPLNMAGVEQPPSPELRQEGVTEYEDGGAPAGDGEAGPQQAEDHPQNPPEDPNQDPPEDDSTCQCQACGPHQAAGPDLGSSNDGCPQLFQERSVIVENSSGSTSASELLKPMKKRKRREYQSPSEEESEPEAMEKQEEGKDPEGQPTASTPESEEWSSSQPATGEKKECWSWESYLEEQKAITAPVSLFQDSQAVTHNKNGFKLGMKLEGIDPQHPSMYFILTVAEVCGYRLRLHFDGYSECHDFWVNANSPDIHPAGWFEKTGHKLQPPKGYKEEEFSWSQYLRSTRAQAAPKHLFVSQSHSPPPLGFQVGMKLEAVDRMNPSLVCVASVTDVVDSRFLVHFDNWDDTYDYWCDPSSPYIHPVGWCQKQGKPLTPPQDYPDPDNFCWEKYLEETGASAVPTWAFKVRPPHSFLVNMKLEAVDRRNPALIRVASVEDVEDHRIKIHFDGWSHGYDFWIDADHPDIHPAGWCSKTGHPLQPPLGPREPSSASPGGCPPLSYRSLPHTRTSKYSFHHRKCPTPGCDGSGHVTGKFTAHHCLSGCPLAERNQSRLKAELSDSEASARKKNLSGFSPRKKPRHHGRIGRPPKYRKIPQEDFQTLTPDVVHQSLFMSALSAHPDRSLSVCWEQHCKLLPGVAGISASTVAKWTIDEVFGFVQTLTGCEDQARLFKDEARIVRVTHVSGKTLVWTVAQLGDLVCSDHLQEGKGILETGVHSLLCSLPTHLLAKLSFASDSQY
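Displacement of a biotinylated histone H3(1-15) peptide monomethylated at Lys9 (75 nM) from L3MBTL1 (50 nM) was measured by AlphaScreen after a 30 min room-temperature compound incubation; cefsulodin titration served as intraplate control.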
JMJD2E inh: JMJD2E (human) inhibition. B2RXH2. JMJD2E catalytic domain, FDH-coupled NADH fluorescence (FDH is formaldehyde dehydrogenase). 1.6% of 230,000 active. Potency, µM (series often up to 57.1 µM), for inactives: at the top dose activity change, negative = inhibition, most hits filed as inhibitors; active = well fitted inhibition curve with a large enough effect, not every such curve was filed as active; inconclusive = small, poorly fitted or top-dose-only effect, or another doubt; inactive = no such curve, though single readings can be large or run the other way;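 note: potency is the fitted concentration of half-maximal effect; 0% = wells with enzyme and -100% = buffer wells without enzyme; nearly all actives have a fitted effect of over 50% in size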
* marks the source's active call; other numbers are inactive results; ? = inconclusive; nt = no result shown; [ ] = remark or other dose. A selection: hits, their analogues and other compounds. The true share with any hit is near 5.7%. Unless noted, calls come from the whole dose curve; as a rule, active = well fitted inhibition curve with a large enough effect; inconclusive = small, poorly fitted or top-dose-only effect; inactive = no such curve, though single readings can be large or run the other way.

SMILES	BAZ2B block	JMJD2A Tudor	PI5P4K alpha inh	HP1b binding inh	L3MBTL1 block	JMJD2E inh
COc1ccc(N2CCN(CCCNC(=O)c3ccc4nc(N5CCCCC5)sc4c3)CC2)cc1	25.1µM*	44.7µM*	nt	?	nt	nt
COc1cc2c(cc1OC)C(c1cc(C)ccc1C)CC(=O)N2 (configuration not stated)	?	-21.3%	0.2	19.8%	-0.7%	nt
COc1ccc(CNS(=O)(=O)c2cnc(N)nc2)c(OC)c1	4.2%	3.9%	nt	28.0%[57 µM]	nt	nt
COc1ccc(C(=O)n2nnc3ccccc32)cc1OC	5.2%	-6.9%	-12.2	56.4%	5.6%	1.1%
CCOc1ccc(CNc2ccc3c(c2)ncn3C(C)(C)C)cc1	?	?	3.5	-30.8%	nt	nt
CCCc1cc(=O)n2[nH]c(C)c(-c3ccccc3)c2n1	2.2%	-15.3%	-3.7	43.9%	-0.1%	?
O=c1cc(NC2CCCCC2)[nH]c(=O)[nH]1	nt	-9.7%	-4.3	3.7%	nt	nt
CSc1nc(C)cc(C)c1C#N	-18.8%	15.8%	-50.1*	55.1%	-0.1%	-4.8%
C=C(CN(C)C)C(=O)c1ccc(C)cc1C	nt	79.4µM*	6.5	31.6µM*	nt	nt
Nn1c(-c2ccccn2)nnc1-c1ccccn1	31.6µM*	79.4µM*	1.7	39.8%	-23.3%	8.9%
COc1ccc(NC(=O)COC(=O)CCCc2c[nH]c3ccccc23)cc1	50.1µM*	-30.5%	1.3	-3.8%	nt	13.2%
COc1cc(C(=O)N/N=C(\C)Cc2ccccc2)cc(OC)c1OC	-7.8%	8.91µM*	0.3	11.2%	9.7%	37.7%
CCOC(=O)c1c(-c2ccccc2)oc2ccc(O)cc12	70.8µM*	-5.8%	18.4	37.5%	2.2%[2.29 µM]	nt
Cc1ccc(-c2noc(-c3nnn(-c4ccc(Br)cc4F)c3C)n2)cc1	4.4%	11.4%	nt	40.8%	nt	nt
COc1ccc(NC(=O)c2cc(-c3sc(NC(=O)c4ccccc4)nc3C)n(Cc3ccccc3)n2)cc1	nt	nt	-2.6	nt	nt	nt
CCn1c(SCC(=O)Nc2cc(NC(C)=O)ccc2OC)nnc1-c1ccccn1	?	50.1µM*	nt	18.8%	-1.6%	5.5%
c1coc(CSSCc2ccco2)c1	-4.0%	56.2µM*	?	?	-6.1%	nt
CCc1ccccc1NC(=O)CN1C(=O)CCc2cc(S(=O)(=O)N3CCCCC3)ccc21	-3.2%	-16.9%	nt	16.3%	nt	nt
O=C(NN1C(=O)/C(=C/c2cccc(O)c2)SC1=S)c1ccccc1O	44.7µM*	44.7µM*	-18.5	-18.4%[57 µM]	nt	nt
CCOC(=O)COc1ccc(S(=O)(=O)N2CCN(c3ccccc3F)CC2)cc1	8.2%	0.6%	nt	26.8%	2.0%	3.0%
CCOc1ccc(NS(=O)(=O)c2ccc(NC(=O)c3ccccn3)cc2)cc1	12.8%	-12.8%	3.5	12.5%	4.1%	nt
CCNC(=O)/C(=C\C=C\c1ccccc1)NC(=O)c1ccc(Br)o1	-7.8%	-16.4%	-9.4	16.5%	2.1%	-5.6%
COc1ccc(CNC(=O)CN2C(=O)CC(c3ccc(C)c(C)c3)=Nc3ccccc32)cc1	-22.1%	-21.3%	nt	14.0%	nt	nt
Cc1scc(-c2n[nH]c(=S)n2C(C)c2ccccc2)c1C (configuration not stated)	?	79.4µM*	-6.7	15.7%	-1.3%	3.7%
CC(C)Cn1[nH]c2c3c(ccc2c1=O)C(=O)c1ccccc1C3=O	10µM*	-30.4%	-12.3	-22.4%	-23.8%	10.9%
SMILES	BAZ2B block	JMJD2A Tudor	PI5P4K alpha inh	HP1b binding inh	L3MBTL1 block	JMJD2E inh
O=C(CSc1nnc(SCc2ccc(Cl)cc2)s1)N/N=C/c1c[nH]c2ccccc12	35.5µM*	89.1µM*	-14.2	6.2%	-15.2%	-0.8%
COc1cc(OC)c(CN2CCC(Cc3ccccc3)CC2)cc1Br	56.2µM*	25.1µM*	-10.9	0.3%	-5.2%	nt
Cc1ccc(SCCC(=O)OC(C(=O)NC(N)=O)C(C)C)cc1 (configuration not stated)	1.9%	11.2µM*	-67.3*	-13.4%	nt	-0.3%
CCCN(CC(=O)Nc1ccccc1OC)C(=O)Cc1ccc2c(c1)CCC2	-3.7%	-12.4%	-12.6	4.9%	-1.7%	nt
CC(=O)c1cccc(S(=O)(=O)NCCc2csc3nc(-c4ccc(F)cc4)nn23)c1	-12.5%	-21.8%	nt	-8.6%	nt	nt
CCn1c(NN)nc2sc3c(c2c1=O)CCC3	2.9%	?	-58.7*	-22.0%	nt	?
COc1ccc(CNC(=O)C(=O)NCC(c2cccnc2)N2CCN(c3ccccc3)CC2)cc1 (configuration not stated)	-23.3%	2.3%	nt	28.2%	nt	nt
COc1ccc(CC(=O)NNC(=S)NC(=O)c2cccnc2)cc1	10.6%	20µM*	-11.1	14.7%	4.0%	-3.5%
COc1ccc(OCc2n[nH]c(=S)o2)cc1	-27.9%	?	?	2.8%	nt	17.2%
O=C(Cn1c(SCCOc2ccccc2)nc2ccccc21)N1CCOCC1	2.0%	-1.0%	nt	43.3%	nt	nt
CC(=O)Nc1ccc(S(=O)(=O)NNC(=O)COc2cccc(C)c2)cc1	5.5%[57.1 µM]	50.1µM*	-26.6	-21.3%	0.0%	?
CC(=O)c1ccc(OCC(O)CN2CCN(CC(O)COc3ccc(C(C)=O)cc3)CC2)cc1 (configuration not stated)	2.6%	-0.8%	-6.7	15.5%	12.0%	11.9%
O=c1ccsn1Cc1ccccc1	56.2µM*	39.8µM*	?	?	nt	4.9%
O=C(CCCn1c(=O)[nH]c2ccccc2c1=O)N1CCN(c2ccccc2)CC1	-8.6%	-9.0%	nt	4.6%	nt	nt
CCOC(=O)c1c(C)[nH]c(CCC(=O)Nc2ccc(C)c(F)c2)c1C	-0.5%	-1.3%	nt	21.7%[57 µM]	nt	nt
CC(=O)N1CCc2cc(S(=O)(=O)NC(Cc3ccccc3)C(=O)NCc3ccccc3)ccc21 (configuration not stated)	nt	-1.3%	nt	48.8%	nt	nt
CCOc1ccccc1CNC(=O)Cn1cc2c(n1)-c1c(oc(C(=O)N3CCCC3)c1C)CC2	-33.7%	-16.8%	nt	15.0%	nt	nt
CCOC(=O)c1ccc(N2C(=O)c3n[nH]c(-c4ccco4)c3C2c2ccc(C)cc2)cc1 (configuration not stated)	nt	?	nt	-28.2%	nt	nt
COc1ccc(N2CCN(C(=O)c3ccc(NS(=O)(=O)c4cccc(F)c4)cc3)CC2)cc1	?	?	nt	-10.9%	nt	-9.5%
COc1ccc(C(C)(C)C)cc1NC(=O)COC(=O)c1ccc([N+](=O)[O-])o1	?	20µM*	0.4	?	-26.1%	-18.7%
O=C(N/N=C/c1cc([N+](=O)[O-])ccc1O)C1CCCCC1	-32.6%	-19.7%	-6.6	31.5%	5.9%	7.08µM*
Clc1cccc(/C=N/N2CCN(Cc3ccccc3)CC2)c1	39.8µM*	50.1µM*	13.4	?	-16.3%	nt
COc1ccc(S(=O)(=O)N2CCCN(CC(=O)Nc3ccc(OC)cc3OC)CC2)cc1	-28.1%	-20.5%	nt	22.1%	nt	nt
COc1ccc(Cl)cc1NS(=O)(=O)c1ccc2[nH]c3c(c2c1)CCCC3	-37.4%	?	nt	0.1%	nt	nt
